# Measurements from PubChem BioAssay (NCATS).
# Values joined by “and” are separate entries in the source; they are usually repeats but may differ in a detail not shown here. Equal entries are not always repeated. Records with an inconclusive call do not appear. Active and inactive are the calls of the source. The call rests on the fitted dose curve; in most records, active means well fitted inhibition curve with a large enough effect; inconclusive means small, poorly fitted or top-dose-only effect; inactive means flat fitted curve, though single readings scatter.
# Test system: W2
# Experiment: qHTS profiling for inhibitors of Plasmodium falciparum proliferation (AID 504749);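 further: 0% = DMSO vehicle and full inhibition = artemisinin control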
# Details: P. falciparum in erythrocytes, SYBR Green DNA, 72 h; series mostly up to 28.7 µM
# Method in brief: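 SYBR Green fluorescence of parasite DNA, read after lysis and overnight dark incubation, measured growth over 72 h in erythrocyte culture at 0.3% parasitemia and 2.5% hematocrit. Data normalised to DMSO and 0.29 uM artemisinin, with plate-drift correction.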
# Further: nearly all actives have a fitted effect of over 60% in size.
row,Structure (SMILES),Potency
1,COc1ccc2c3c1O[C@H]1C[C@@H](O)C=C[C@@]31CCN(C)C2,inactive
2,Oc1cc(O)c2c(c1)OC(c1ccc(O)c(O)c1)C(O)C2 (stereo unspecified),inactive
3,CC(O)CO (stereo unspecified),inactive

# Test system: CRL-7250
# Experiment: Cytotoxic Profiling of Annotated Libraries Using Quantitative High-Throughput Screening (AID 1296008); further: potency means the concentration at half of the fitted maximal effect; on max response: on the % scale 0 is the no-effect control and ±100 the full control effect
# Details: Five cell lines viability, CellTiter-Glo ATP luminescence, 48-72 h; max response: active compounds read low
# Method in brief: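 Cytotoxicity was measured as CellTiter-Glo ATP luminescence, read after 10 min at room temperature. Compound treatment of the cells lasted 48 or 72 hr at 37 degrees Celsius in a qHTS format.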
Structure (SMILES),max response,outcome,Potency
C=C1C(=O)O[C@H]2[C@H]1[C@@H](OC(=O)C(C)CO)C[C@@]1(C)[C@H](O)CCC(=O)[C@H]21 (stereo partly specified),-10.3% (inactive),,
C[C@@H]1O[C@@H](O[C@H]2[C@H](O)[C@@H](O)[C@H](OC[C@H]3O[C@@H](OC(=O)[C@]45CCC(C)(C)C[C@H]4C4=CCC6[C@@]7(C)C[C@H](O)[C@H](O[C@@H]8O[C@H](CO)[C@@H](O)[C@H](O)[C@H]8O)[C@@](C)(C(=O)O)C7CC[C@@]6(C)[C@]4(C)CC5)[C@H](O[C@@H]4O[C@H](CO)[C@@H](O)[C@H](O)[C@H]4O)[C@@H](O)[C@@H]3O)O[C@@H]2CO)[C@H](O)[C@H](O)[C@H]1O (stereo partly specified),2.51% (inactive),,
COc1cc(C/C(=C/NC(C)=O)N(CC(=O)Cc2ccccc2)C(C)=O)cc2c1OCO2,-6.34% (inactive),,
CCC(CC)n1ccc2c(C(=O)NCc3c(C)cc(C)[nH]c3=O)cc(C#N)cc21,-1.01% (inactive),,
COc1ccc2c3c1O[C@H]1C[C@@H](O)C=C[C@@]31CCN(C)C2,,inactive,
C=C1CC/C=C(/CO)C(=O)C[C@@H]2[C@@H]1CC2(C)C,,inactive,
CO/N=C(/C(=O)N[C@@H]1C(=O)N2C(C(=O)O)=C(CSC(=O)c3ccco3)CS[C@H]12)c1csc(N)n1,-7.13% (inactive) and 1.26% (inactive),,
N[C@H]1C[C@H]1c1ccc(-c2cccc(O)c2)cc1,0.175% (inactive) and -10.6% (inactive),,
COC(=O)C[C@@H]1C(C(=O)O)=CO[C@@H](O[C@@H]2O[C@H](CO)[C@@H](O)[C@H](O)[C@H]2O)/C1=C\COC(=O)/C=C\c1ccccc1,-11.7% (inactive),,
CC(=O)OC(C)OC(=O)C(C)c1ccc(-c2ccccc2)c(F)c1 (stereo unspecified),-4.19% (inactive),,
CC(CCC1C(C(=O)O)=CC(=O)CC1(C)C)O[C@@H]1O[C@H](CO)[C@@H](O)[C@H](O)[C@H]1O (stereo partly specified),1.37% (inactive),,
O=C(C1CC1)N1CC[C@@H](Cc2n[nH]c(=O)n2-c2ccc(-c3ccc4occc4c3)cc2)C1,-4.78% (inactive) and -21.6% (inactive),,
O=C(Nc1cccnn1)N1CCC(=Cc2cccc(Oc3ccc(C(F)(F)F)cn3)c2)CC1,-4.32% (inactive),,
COC(=O)C1=CO[C@@H](O[C@@H]2O[C@H](CO)[C@@H](O)[C@H](O)[C@H]2O)[C@@H]2[C@@H](C(=O)OC)[C@@H](O)C(O)[C@H]12 (stereo partly specified),-2.23% (inactive),,
NCc1ccc(OCCCc2sc(-c3ccc4c(c3)/C(=N/Nc3nc5ccccc5s3)CCC4)nc2C(=O)O)cc1,-14.2% (inactive),,
COc1c(C)c(C(=O)c2ccc(N)c(C(=O)O)c2)n2ccccc12,-6.91% (inactive),,
CC[C@H]1OC(=O)C[C@@H](O)[C@H](C)[C@@H](O[C@@H]2O[C@H](C)[C@@H](O)[C@H](N(C)C)[C@H]2O)[C@@H](CCN2C[C@H](C)C[C@H](C)C2)C[C@@H](C)C(=O)/C=C/C(C)=C/[C@@H]1CO[C@@H]1O[C@H](C)[C@@H](O)[C@@H](OC)[C@H]1OC,1.46% (inactive),,
CCC(=O)O[C@]1(C(=O)CCl)[C@@H](C)C[C@H]2[C@@H]3C[C@H](F)C4=CC(=O)C=C[C@]4(C)[C@@]3(F)[C@@H](O)C[C@@]21C,-3.75% (inactive),,
CC(C)c1ccc(CC(=O)N2CCC[C@@H](c3cccc(OC(C)(C)C(=O)O)c3)C2)cc1,-8.91% (inactive),,
COc1ccc(C[C@H](N)C(=O)N[C@H]2[C@@H](O)[C@H](n3cnc4c(N(C)C)ncnc43)O[C@@H]2CO)cc1,,,920 nM (active)
O=C(/C=C/c1ccccc1)OCC1=CC[C@@H]2C(C(=O)O)=CO[C@@H](O[C@@H]3O[C@H](CO)[C@@H](O)[C@H](O)[C@H]3O)[C@H]12,,inactive,
O=C(O)C[C@H](O)C[C@H](O)/C=C/c1c(C2CC2)nc2ccccc2c1-c1ccc(F)cc1,,,731 nM (active)
Cc1coc2c1CC1OC1(C)CCC1OC1(C)C2 (stereo unspecified),4.59% (inactive),,
